For twelve compounds, Potency and outcome results are on record in PubChem BioAssay (Tox21).

“And” between values parts separate entries of the source, which are not always exact repeats. Identical values can stand only once. Inconclusive results are not listed. Some structures have more than one record in an assay (separate samples or runs), and their calls can disagree. The source made the active and inactive calls. Unless noted, the call rests on the fitted dose curve.

The nature of experiment [1]: qHTS assay to identify small molecule agonists of the sonic hedgehog signaling (Shh) pathway (AID 1259368).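 Further: NIH/3T3-derived 3T3Gli1-Luc cells carrying a stable Gli1-driven firefly luciferase reporter; series mostly up to about 92 µM; nearly all actives have a fitted effect of over 15% in size.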 The method in brief:
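Steps: seed 3T3 Gli1-Luc cells, incubate 4 hr at 37 C, pin-transfer compounds in DMSO alongside a positive control, incubate 24 hr, add luciferase detection reagent, wait 30 min at room temperature, read luminescence.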
For orientation: qHTS replaces the single test concentration by a dilution series.

Experiment [2] in a line: qHTS assay to identify small molecule antagonists of the sonic hedgehog signaling (Shh) pathway (AID 1259369). Further: nearly all actives have a fitted effect of over 45% in size. Further: potency means the concentration at half of the fitted maximal effect. An outline of the steps: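 Inhibition of Shh signalling is measured as reduced Gli1-response-element firefly luciferase output in an NIH/3T3-derived stable reporter clone stimulated with conditioned medium for 24hr.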
Experiment [3] is described as follows: qHTS assay to identify small molecule agonists of the estrogen receptor beta (ER-beta) signaling pathway - cell viability counter screen (AID 1259380; active means well fitted curve in the direction sought with a large enough effect in the repeat runs; an effect the other way counts as inactive or inconclusive; further: nearly all actives have a fitted effect of over 30% in size; further: potency means the concentration at half of the fitted maximal effect). An outline of the steps: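 Same-well viability counter screen. Cells: ER-beta-UAS-bla HEK293T, plated 6 hr before compound, in 2% charcoal-stripped FBS. Compound exposure 16 hr, 37C; viability by CellTiter-Glo luminescence after 30 min at room temperature.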

For experiment [4], the target named is Estrogen receptor (Homo sapiens) (UniProt P03372). Briefly: qHTS assay to identify small molecule agonists of the estrogen receptor alpha (ER-alpha) signaling pathway in the presence of an antagonist (AID 1259383). Further: top concentration of the series differs between compounds; nearly all actives have a fitted effect of over 15% in size. The method in brief:
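Cells are hormone-deprived for 5 days (charcoal-stripped FBS, no phenol red), plated for 24hr, spiked with 10.0nM ICI-182,780, then dosed at 15 concentrations. After 22hr at 37C, ONE-Glo luminescence reports ERE-luciferase activity.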

Experiment [5] is described as follows: qHTS assay to identify small molecule agonists or antagonists of the thyroid stimulating hormone receptor (TSHR) signaling pathway - wild type cell line counter screen (AID 1259384). An outline of the steps: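 Wild-type HEK293 cells were plated 18 h at 37 C/5% CO2, pin-dosed with compound plus Ro20-1724 medium, held 30 min at room temperature, then given cAMP-d2 and anti-cAMP-cryptate; fluorescence was read after 1 h. Fifteen concentrations, triplicate.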

Experiment [6] has as its target Thyrotropin receptor (Homo sapiens) (UniProt P16473). Briefly: qHTS assay to identify small molecule antagonists of the thyroid stimulating hormone receptor (TSHR) signaling pathway (AID 1259385). Further: nearly all actives have a fitted effect of over 20% in size. The method in brief:
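TSHR-HEK293 cells were plated and held 18 h at 37C/5% CO2, then given compound plus Ro20-1724 and stimulated with TSH at 1.5 ng/mL final. After 30 min at room temperature, cAMP was detected with cAMP-d2/anti-cAMP-cryptate (1 h) by fluorescence.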

The nature of experiment [7]: qHTS assay to identify small molecule agonists of the estrogen receptor alpha (ER-alpha) signaling pathway in the presence of an antagonist - cell viability counter screen (AID 1259386; active means well fitted curve in the direction sought with a large enough effect in the repeat runs; an effect the other way counts as inactive or inconclusive;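 further: series mostly up to about 92 µM; cells exposed to compounds for 22 h at 37 °C before the viability read; nearly all actives have a fitted effect of over 30% in size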). The method in brief: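 Cells are starved of estrogens for 5 days in charcoal-stripped serum, seeded for 24hr and co-treated with ICI-182,780 (10.0nM final) and test compounds. After 22hr at 37C, viability is read as CellTiter-Fluor fluorescence.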

Experiment [8] concerns the target Progesterone receptor (Homo sapiens) (UniProt P06401). In words: qHTS assay to identify small molecule agonists of the progesterone receptor (PR) signaling pathway (AID 1346784). Further: nearly all actives have a fitted effect of over 30% in size. An outline of the steps: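 Using charcoal-stripped serum (2%) to limit endogenous steroids, PR-UAS-bla HEK 293T cells received compounds for 16 hr at 37C after 6 hr plating; beta-lactamase FRET fluorescence was recorded following 2 hr substrate loading at room temperature.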

The nature of experiment [9]: qHTS assay to identify small molecule antagonists of the progesterone receptor (PR) signaling pathway - cell viability counter screen (AID 1346798; active means well fitted curve in the direction sought with a large enough effect in the repeat runs; an effect the other way counts as inactive or inconclusive; further: series mostly up to about 92 µM; nearly all actives have a fitted effect of over 50% in size). An outline of the steps: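 ATP content as viability readout: CellTiter-Glo luminescence, 30 min room temperature, in PR-UAS-bla HEK293T cells after 16 hr compound/R5020 treatment at 37C and 5% CO2.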
The nature of experiment [10]: qHTS assay to identify small molecule agonists of the progesterone receptor (PR) signaling pathway - cell viability counter screen (AID 1346799). Further: nearly all actives have a fitted effect of over 45% in size. The method in brief:
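Cytotoxicity in PR-bla HEK293T cells: 16 h compound, 37C; CellTiter-Glo added post-FRET read; luminescence after 30 min RT.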

Experiment [11] in a line: qHTS assay to identify small molecule antagonists of the TGF-beta/Smad signaling pathway - cell viability counter screen (AID 1346824; active means well fitted curve in the direction sought with a large enough effect in the repeat runs; an effect the other way counts as inactive or inconclusive; further: nearly all actives have a fitted effect of over 50% in size). The method in brief:
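SBE-bla HEK 293T cells were plated overnight at 37 C, then given compounds in DMSO plus TGF-beta1 (added as 0.25 ng/mL solution) for 5 hr. After the bla read, CellTiter-Glo was added to the same wells and luminescence read after 30 min at room temperature.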

Experiment [12] is described as follows: qHTS assay to identify small molecule agonists of the TGF-beta/Smad signaling pathway - cell viability counter screen (AID 1346829; active means well fitted curve in the direction sought with a large enough effect in the repeat runs; an effect the other way counts as inactive or inconclusive; further: top concentration of the series differs between compounds; nearly all actives have a fitted effect of over 45% in size). The method in brief:
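SBE-bla HEK 293T cells plated overnight, compound exposure 5 hr at 37 C. Viability read in the same wells by CellTiter-Glo luminescence after 30 min at room temperature, following the beta-lactamase read.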

The target in experiment [13] is Thyrotropin-releasing hormone receptor (Homo sapiens) (UniProt P34981). Briefly: qHTS assay to identify small molecule antagonists of the thyrotropin-releasing hormone receptor (TRHR) signaling pathway (AID 1346877; active means well fitted inhibition curve with a large enough effect in the repeat runs, not every such curve was filed as active; further: series mostly up to about 51 µM). The method in brief:
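Cells (TRHR-HEK293) are plated and kept 18 h at 37 °C/5% CO2. A calcium-sensitive dye is added for 2 h, compound follows for 5 min at room temperature, and TRH is then given at 1 nM final.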

Experiment [14] is described as follows: qHTS assay to identify small molecule agonists of the androgen receptor (AR) signaling pathway in the presence of an antagonist - cell viability counter screen (AID 1259379; active means well fitted curve in the direction sought with a large enough effect in the repeat runs; an effect the other way counts as inactive or inconclusive;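 further: MDA-kb2 human breast cancer cells carrying an MMTV luciferase reporter; series mostly up to about 92 µM; nearly all actives have a fitted effect of over 25% in size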). An outline of the steps: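 Fluorescence from CellTiter-Fluor, added after 15 hr and read 1 hr later, gave cell viability. Cells were MDA-kb2 exposed to compounds (15 concentrations) in the presence of 3.0uM nilutamide at 37C, 0% CO2.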

A short description of experiment [15]: qHTS assay to identify small molecule antagonists of the estrogen receptor beta (ER-beta) signaling pathway - cell viability counter screen (AID 1259382; active means well fitted curve in the direction sought with a large enough effect in the repeat runs; an effect the other way counts as inactive or inconclusive; further: series mostly up to about 92 µM; nearly all actives have a fitted effect of over 55% in size). The method in brief: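 Following a 6 hr plating period, HEK293T cells carrying a UAS-driven beta-lactamase reporter under ER-beta control received compounds and 1nM E2 (final). After 16 hr at 37C and 2 hr substrate loading, CellTiter-Glo luminescence indicated viability.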

Experiment [16] addresses Progesterone receptor (Homo sapiens) (UniProt P06401). Briefly: qHTS assay to identify small molecule antagonists of the progesterone receptor (PR) signaling pathway (AID 1346795; active means well fitted inhibition curve with a large enough effect in the signal ratio in the repeat runs, not every such curve was filed as active; the % refers to the signal ratio; further: potency means the concentration at half of the fitted maximal effect). An outline of the steps:
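Inhibition of R5020-induced (1 nM final) beta-lactamase reporter signal in PR-UAS-bla HEK293T cells was scored by FRET fluorescence after overnight (16 hr) compound treatment.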

Experiment [17] is described as follows: qHTS assay to identify small molecule agonists of the TGF-beta/Smad signaling pathway (AID 1346859; active means well fitted activation curve with a large enough effect in the signal ratio in the repeat runs, not every such curve was filed as active; the % refers to the signal ratio; further: series mostly up to about 77 µM). An outline of the steps: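 Stable Smad binding element-beta-lactamase HEK 293T cells; 5 hr compound exposure at 37 C under 5% CO2; 2 hr room-temperature substrate step; fluorescence excited at 405 nm, collected at 460 nm and 530 nm.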
Experiment [18] deals with Estrogen receptor beta (Homo sapiens) (UniProt Q92731). Briefly: qHTS assay to identify small molecule antagonists of the estrogen receptor beta (ER-beta) signaling pathway (AID 1259378; active means well fitted inhibition curve with a large enough effect in the signal ratio in the repeat runs, not every such curve was filed as active; the % refers to the signal ratio). The method in brief:
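ER-beta-UAS-bla HEK293T (GripTite) cells in 2% charcoal-stripped FBS medium were preincubated 6 hr at 37C, dosed with compound, then stimulated with 1 nM E2 (final) for 16 hr; beta-lactamase reporter read by B/G FRET fluorescence after 2 hr substrate loading.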

Experiment [19] deals with Androgen receptor (Homo sapiens) (UniProt P10275). Briefly: qHTS assay to identify small molecule agonists of the androgen receptor (AR) signaling pathway in the presence of an antagonist (AID 1259381). Further: nearly all actives have a fitted effect of over 15% in size. Further: potency means the concentration at half of the fitted maximal effect. The method in brief: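 Cells are MDA-kb2 (human breast carcinoma, MMTV-luc, AR/GR responsive). Nilutamide is present at 3.0uM final throughout; compounds are added at 15 concentrations and incubated 16hr at 37C before ONE-Glo luminescence detection.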
Chain of Androgen receptor (Homo sapiens) (P10275 whole entry, looked up): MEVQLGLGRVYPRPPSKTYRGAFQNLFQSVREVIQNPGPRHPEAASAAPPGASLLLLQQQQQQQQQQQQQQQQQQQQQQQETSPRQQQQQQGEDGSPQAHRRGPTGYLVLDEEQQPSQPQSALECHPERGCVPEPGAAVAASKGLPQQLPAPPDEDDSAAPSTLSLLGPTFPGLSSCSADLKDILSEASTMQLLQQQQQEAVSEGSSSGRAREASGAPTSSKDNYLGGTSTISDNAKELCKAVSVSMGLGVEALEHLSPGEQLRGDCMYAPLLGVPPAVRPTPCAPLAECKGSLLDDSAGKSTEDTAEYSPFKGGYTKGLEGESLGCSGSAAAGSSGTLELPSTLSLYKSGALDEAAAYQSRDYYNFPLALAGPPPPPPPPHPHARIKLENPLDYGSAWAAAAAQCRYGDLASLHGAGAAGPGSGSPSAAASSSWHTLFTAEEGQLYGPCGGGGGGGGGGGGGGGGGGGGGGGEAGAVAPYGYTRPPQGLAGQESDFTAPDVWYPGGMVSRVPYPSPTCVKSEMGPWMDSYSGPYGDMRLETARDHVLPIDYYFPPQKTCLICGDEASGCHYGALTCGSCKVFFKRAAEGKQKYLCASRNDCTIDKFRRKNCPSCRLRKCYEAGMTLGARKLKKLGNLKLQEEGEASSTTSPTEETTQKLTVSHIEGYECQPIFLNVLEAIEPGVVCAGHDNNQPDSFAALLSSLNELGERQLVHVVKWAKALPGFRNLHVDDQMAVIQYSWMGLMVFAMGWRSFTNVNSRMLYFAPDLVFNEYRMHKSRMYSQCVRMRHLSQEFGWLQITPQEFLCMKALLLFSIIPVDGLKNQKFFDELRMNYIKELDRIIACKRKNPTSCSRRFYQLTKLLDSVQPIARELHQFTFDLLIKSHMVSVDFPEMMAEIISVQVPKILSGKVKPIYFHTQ

Chain of Estrogen receptor (Homo sapiens) (P03372 whole entry, looked up): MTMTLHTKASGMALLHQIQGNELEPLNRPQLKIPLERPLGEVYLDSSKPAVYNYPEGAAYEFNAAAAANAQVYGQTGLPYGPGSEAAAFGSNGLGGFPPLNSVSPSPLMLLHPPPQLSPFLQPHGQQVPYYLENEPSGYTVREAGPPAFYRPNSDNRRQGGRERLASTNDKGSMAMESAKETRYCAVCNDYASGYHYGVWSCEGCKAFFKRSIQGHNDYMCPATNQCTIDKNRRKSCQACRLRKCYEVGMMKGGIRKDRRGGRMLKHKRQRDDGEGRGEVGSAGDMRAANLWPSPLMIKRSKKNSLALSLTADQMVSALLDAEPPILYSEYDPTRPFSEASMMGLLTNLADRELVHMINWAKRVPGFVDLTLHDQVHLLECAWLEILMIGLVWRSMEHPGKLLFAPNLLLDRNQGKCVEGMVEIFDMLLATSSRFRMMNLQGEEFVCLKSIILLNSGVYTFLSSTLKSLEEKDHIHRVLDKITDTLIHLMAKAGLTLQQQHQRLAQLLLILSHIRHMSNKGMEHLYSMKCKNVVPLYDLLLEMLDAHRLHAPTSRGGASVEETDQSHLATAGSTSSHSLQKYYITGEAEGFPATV
Chain of Thyrotropin receptor (Homo sapiens) (P16473 whole entry, looked up): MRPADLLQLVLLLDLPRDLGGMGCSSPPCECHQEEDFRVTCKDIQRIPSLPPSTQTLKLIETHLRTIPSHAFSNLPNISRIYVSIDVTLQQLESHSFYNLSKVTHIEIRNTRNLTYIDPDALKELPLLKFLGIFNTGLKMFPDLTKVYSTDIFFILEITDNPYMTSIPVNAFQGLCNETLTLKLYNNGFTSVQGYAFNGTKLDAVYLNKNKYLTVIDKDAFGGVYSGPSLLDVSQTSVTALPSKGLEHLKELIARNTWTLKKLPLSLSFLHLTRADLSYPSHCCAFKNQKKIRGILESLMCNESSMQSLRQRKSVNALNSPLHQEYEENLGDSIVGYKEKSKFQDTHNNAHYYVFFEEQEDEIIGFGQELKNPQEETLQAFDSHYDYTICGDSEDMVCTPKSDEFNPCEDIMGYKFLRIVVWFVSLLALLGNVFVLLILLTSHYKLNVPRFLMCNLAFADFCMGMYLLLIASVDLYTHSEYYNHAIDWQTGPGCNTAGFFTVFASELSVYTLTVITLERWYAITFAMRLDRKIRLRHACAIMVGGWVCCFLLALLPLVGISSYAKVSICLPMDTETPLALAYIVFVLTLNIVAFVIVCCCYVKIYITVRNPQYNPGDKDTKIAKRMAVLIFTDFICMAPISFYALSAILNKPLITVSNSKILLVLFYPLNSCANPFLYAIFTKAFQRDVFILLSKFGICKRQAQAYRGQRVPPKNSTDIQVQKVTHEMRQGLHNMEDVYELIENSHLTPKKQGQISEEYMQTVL
Chain of Thyrotropin-releasing hormone receptor (Homo sapiens) (P34981 whole entry, looked up): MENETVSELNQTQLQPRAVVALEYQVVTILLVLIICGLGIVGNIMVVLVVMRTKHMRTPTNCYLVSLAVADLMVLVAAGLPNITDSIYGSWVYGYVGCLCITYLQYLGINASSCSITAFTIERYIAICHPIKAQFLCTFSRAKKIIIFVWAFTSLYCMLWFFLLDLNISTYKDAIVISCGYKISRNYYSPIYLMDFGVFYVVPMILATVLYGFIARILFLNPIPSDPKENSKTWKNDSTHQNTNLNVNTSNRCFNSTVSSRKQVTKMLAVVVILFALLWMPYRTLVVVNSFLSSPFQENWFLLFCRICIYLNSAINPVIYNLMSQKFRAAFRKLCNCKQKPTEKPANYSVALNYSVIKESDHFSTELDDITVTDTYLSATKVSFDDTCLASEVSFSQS
Chain of Progesterone receptor (Homo sapiens) (P06401 whole entry, looked up): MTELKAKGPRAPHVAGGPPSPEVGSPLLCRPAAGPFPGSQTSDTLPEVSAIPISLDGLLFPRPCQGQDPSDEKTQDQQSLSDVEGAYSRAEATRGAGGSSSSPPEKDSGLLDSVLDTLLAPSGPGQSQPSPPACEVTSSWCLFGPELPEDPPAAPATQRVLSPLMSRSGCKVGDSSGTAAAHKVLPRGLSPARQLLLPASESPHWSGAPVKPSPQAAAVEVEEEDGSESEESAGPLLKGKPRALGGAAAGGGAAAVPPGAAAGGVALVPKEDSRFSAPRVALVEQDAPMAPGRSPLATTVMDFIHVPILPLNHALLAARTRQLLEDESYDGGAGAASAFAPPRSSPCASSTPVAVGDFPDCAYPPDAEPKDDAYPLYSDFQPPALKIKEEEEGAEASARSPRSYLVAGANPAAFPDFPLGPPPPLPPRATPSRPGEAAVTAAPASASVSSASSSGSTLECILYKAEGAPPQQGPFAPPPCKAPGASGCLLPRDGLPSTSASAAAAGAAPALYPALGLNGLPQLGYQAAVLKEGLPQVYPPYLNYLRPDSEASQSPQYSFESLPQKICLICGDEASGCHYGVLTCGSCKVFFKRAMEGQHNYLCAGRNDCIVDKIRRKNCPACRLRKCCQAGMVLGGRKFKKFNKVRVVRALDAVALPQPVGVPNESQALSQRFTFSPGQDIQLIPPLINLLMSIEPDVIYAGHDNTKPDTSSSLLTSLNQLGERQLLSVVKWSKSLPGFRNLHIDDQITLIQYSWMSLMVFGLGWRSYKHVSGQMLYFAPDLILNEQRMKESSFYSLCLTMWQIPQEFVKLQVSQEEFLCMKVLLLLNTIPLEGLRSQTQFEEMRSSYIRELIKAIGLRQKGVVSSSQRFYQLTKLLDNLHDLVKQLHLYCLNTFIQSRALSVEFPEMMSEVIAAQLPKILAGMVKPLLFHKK
Chain of Estrogen receptor beta (Homo sapiens) (Q92731 whole entry, looked up): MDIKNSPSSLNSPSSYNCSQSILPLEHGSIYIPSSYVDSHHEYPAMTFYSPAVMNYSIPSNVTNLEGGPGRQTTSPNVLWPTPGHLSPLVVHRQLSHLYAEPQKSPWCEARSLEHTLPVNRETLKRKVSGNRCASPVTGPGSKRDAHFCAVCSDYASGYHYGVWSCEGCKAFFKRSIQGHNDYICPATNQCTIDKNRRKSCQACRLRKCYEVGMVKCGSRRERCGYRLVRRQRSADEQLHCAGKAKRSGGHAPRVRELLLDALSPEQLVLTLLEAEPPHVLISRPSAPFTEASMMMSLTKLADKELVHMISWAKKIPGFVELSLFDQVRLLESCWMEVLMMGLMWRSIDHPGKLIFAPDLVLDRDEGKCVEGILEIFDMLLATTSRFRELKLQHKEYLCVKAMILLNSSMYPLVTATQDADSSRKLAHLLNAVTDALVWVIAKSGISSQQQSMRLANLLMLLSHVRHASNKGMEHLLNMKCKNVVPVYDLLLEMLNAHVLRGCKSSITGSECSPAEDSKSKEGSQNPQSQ

In the case of `CCOCN(C(=O)CCl)c1c(C)cccc1CC`, the Potency result in experiment [1], in experiment [4], in experiment [7], in [8], in experiment [9] and in experiment [10] was “inactive” each time. Besides, the Potency entry in experiment [11], in [12] and in experiment [13] was “inactive” each time. Besides, the Potency is 18.3 µM (active) and 19.3 µM (active) in [2]; 48.6 µM (active) in experiment [3]. Besides, the compound was classed as inactive in [5] and in experiment [6].

`CC(C)c1ccc(CO)cc1`: the Potency result in [1], in experiment [2], in experiment [14], in experiment [15], in experiment [4] and in [7] was “inactive” throughout. Also, the Potency result in experiment [8], in [16], in [9], in [10], in experiment [11] and in [12] was “inactive” throughout. In addition, the result in experiment [5], in [6] and in experiment [17] was inactive.

In the case of `c1ccc(-c2cccc(-c3ccccc3)c2)cc1`, the Potency entry in experiment [1], in experiment [2], in [14], in experiment [15], in [4] and in experiment [7] was “inactive” throughout. The Potency result in experiment [8], in [9], in [10], in [11], in experiment [12] and in experiment [13] was “inactive” each time. For the same compound, the compound was called inactive in experiment [5], in experiment [6] and in experiment [17].

With `Oc1cc(Cl)ccc1Cl`, the Potency result in experiment [1], in experiment [2], in [14], in experiment [3], in experiment [15] and in experiment [7] was “inactive” throughout. Further, the Potency result in experiment [8], in experiment [16], in experiment [9], in experiment [10], in experiment [11] and in experiment [12] was “inactive” in each case. Also, the Potency entry in experiment [13] is “inactive”. In addition, the result in [5], in experiment [6] and in experiment [17] was inactive.

As to `Oc1ccc(-c2ccccc2)cc1`, the Potency result in experiment [1], in experiment [2], in [14], in experiment [4], in experiment [7] and in experiment [8] was “inactive” each time. The Potency result in [9], in experiment [10], in experiment [11], in experiment [12] and in [13] was “inactive” in each case. Moreover, the compound was called inactive in experiment [5], in experiment [6] and in [17]. Moreover, the Potency in experiment [16] is 15.4 µM (active).

Turning to `c1ccc(N=Nc2ccccc2)cc1`, the Potency result in experiment [1], in experiment [2], in [14], in experiment [3], in experiment [15] and in experiment [7] was “inactive” each time. Further, the Potency entry in experiment [8], in experiment [16], in experiment [9], in experiment [10], in experiment [11] and in experiment [12] was “inactive” throughout. Further, the Potency entry in experiment [13] was “inactive”. Moreover, the compound was called inactive in [5], in [6] and in [17].

For `CCCCCCCCC(=O)NCc1ccc(O)c(OC)c1`, the Potency entry in [1], in [14], in experiment [3], in experiment [15], in experiment [4] and in experiment [7] was “inactive” each time. Also, the Potency result in [11] and in experiment [12] was “inactive” in each case. Moreover, the Potency in [2] was 12.2 µM (active) and inactive; in [16] it was 48.6 µM (active). For the same compound, the result in experiment [5], in experiment [6] and in experiment [17] was inactive.

Take `O=C(CCl)c1ccccc1`: the Potency result in [1], in experiment [18], in experiment [14], in experiment [15], in [7] and in experiment [16] was “inactive” throughout. In addition, the Potency result in [9], in experiment [10], in experiment [11] and in experiment [12] was “inactive” in each case. Moreover, the compound was classed as inactive in [5], in experiment [6] and in [17].

For `C=CCc1ccc2c(c1)OCO2`, the Potency entry in experiment [1], in [2], in [14], in experiment [3], in experiment [7] and in [8] was “inactive” in each case. Also, the Potency entry in experiment [16], in [9], in experiment [10], in experiment [11] and in [12] was “inactive” throughout. Besides, the outcome in experiment [5], in experiment [6] and in experiment [17] was inactive.

Take `O=P(O)(O)CCCl`: the Potency entry in [1], in [2], in [14], in experiment [4], in experiment [7] and in experiment [8] was “inactive” in each case. The Potency result in [16], in experiment [9], in [10], in experiment [11], in experiment [12] and in [13] was “inactive” in each case. The compound was called inactive in [5], in experiment [6] and in [17].

For the compound `Nc1ccc(Cl)cc1N`, the Potency result in experiment [2] is “inactive and 30.6 µM (active)”; in [19], 4.86 µM (active). Further, the Potency result in [14], in experiment [7], in experiment [9], in experiment [10], in experiment [11] and in [12] was “inactive” each time. Moreover, the Potency entry in experiment [13] was “inactive”. In addition, the compound was called inactive in experiment [5] and in [6].

In the case of `COP(=O)(OC)OC`, the Potency result in experiment [1], in experiment [2], in experiment [14], in experiment [3], in [19] and in experiment [4] was “inactive” in each case. Moreover, the Potency entry in experiment [7], in experiment [16], in experiment [9], in experiment [10], in [11] and in experiment [12] was “inactive” each time. The Potency entry in experiment [13] is “inactive”. The call in experiment [5], in experiment [6] and in experiment [17] was inactive.
